# This is part of a sample that, as a whole, favours compounds with a hit. Of some 83,000 tested, about 20% had one in any assay.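 A percent growth of 40 corresponds to 60% growth inhibition; 0 means no net growth; -100 means all cells died. Active threshold: below 10.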 Unmarked numbers belong to inactive results. Calls of active or inactive are those of the source.
# Test system: MDA-MB-468 breast
# Experiment: NCI-60 one-dose screen, 48 h (100 = growth as untreated, 0 = no growth, -100 = all killed)
# Conditions: 10 µM unless noted
row,Compound,growth
1,O=C(Nc1ccc(F)cc1F)c1cc(I)ccc1O,-1.05% (active)
2,COc1ccc(CCN2CCCn3c2nc2ccccc2c3=O)cc1,-14% (active)
3,O=C(N/N=C/c1ccc(F)cc1)c1ccccc1Nc1cccc(C(F)(F)F)c1,83.9%
4,CCCCCN(CCCCC)CC(O)c1cc(C)c2ccc3cc(C(C)C)ccc3c2c1 (stereo not given),-71.1% (active)
5,C=CC(=O)Nc1cccc(Oc2nccc(Nc3nnc(-c4ccc(Br)cc4)s3)n2)c1,114%
6,Cn1cc(-c2csc(-c3cn(C)c4ccc(F)cc34)n2)c2cnccc21,-49.2% (active)
7,CCC[S@@](=O)c1ccc2nc(NC(=O)OC)[nH]c2c1,68.5%
8,COc1ccc(-c2[nH]c3ccccc3c2C=C(C#N)C#N)cc1,-19.8% (active)
9,Cc1nc2cnc(N)c(C#Cc3cncc(C(=O)Nc4ccc(Cl)c(C(F)(F)F)c4)c3)c2nc1C,72.6%
10,CCn1cc(-c2cc(-c3ccc(Cl)cc3)nc(N)n2)c(-c2ccc(Br)cc2)n1,72.7%
11,C/C(=N\O)c1ccc(Cl)cc1,108%
12,COc1ccc(-c2nc3ccc(C)cc3c3c2c(=O)n(C)c(=O)n3C)cc1OC,100%
13,COc1ccc(S(=O)(=O)n2cc(C(=O)C(=O)Nc3ccncc3)c3ccccc32)cc1F,17.9%
14,COc1ccccc1CNc1nc(N)nc2[nH]c3ccc(O)cc3c12,45.2%
15,C=CCN1C=CC(=O)[C@H](O[Si](C)(C)C(C)(C)C)[C@@H]1/C=C/c1ccccc1,-72.9% [100 µM] (active)
16,COc1cccc(OC)c1OC(=O)c1ccccc1,105%
17,CCNC(=S)N(Cc1ccccc1)Cc1ccccc1,95.4%
18,CCn1c(C)nc([N+](=O)[O-])c1Sc1nc(N)nc2nc[nH]c12,-11.2% (active)
19,S=C(c1ccc2c(c1)OCO2)N1CCN(c2cccc(Cl)c2)CC1,6.42% (active)
20,COc1ccc(-c2nn(-c3cccc(Cl)c3)cc2-c2c(C#N)c(=O)n3[nH]c(-c4ccc(C)cc4)nc3c2C#N)cc1,-1.87% (active)

row,Compound,growth
1,COc1ccc(/C=N/Nc2nc(Nc3ccccc3)nc(Nc3ccc(S(N)(=O)=O)cc3)n2)cc1,76.3%
2,CC[C@@H](C[C@H](CCO)c1ccccc1)c1cc2ccccc2o1,107%
3,O=C1CCC/C=C\C[C@H]2C=C(Cl)C(=O)/C2=C/C[C@H](CCCCC(F)(F)F)OC(=O)CCC/C=C\C[C@H]2C=C(Cl)C(=O)/C2=C/C[C@H](CCCCC(F)(F)F)O1,-72.2% [7.5 µM] (active)
4,Nc1c(C(=O)Nc2c(Cl)cccc2Cl)sc2nc3c(cc12)CCCCC3,32.1%
5,Cc1c(Cl)cccc1NC(=O)c1sc2nc3c(cc2c1N)CCCC3,15.1%
6,COC(=O)[C@H](Cc1cnc[nH]1)NC(=O)[C@@H](NC(=O)Nc1cc(C(F)(F)F)cc(C(F)(F)F)c1)C(C)C,-60.9% [100 µM] (active)
7,COc1cccc(-c2nc(-c3ccc(NC(=O)OC(C)C)cc3)[nH]c2-c2ccnc(Br)c2)c1,18.2%
8,COc1ccc(-c2nc3c(c(-c4ccccc4)nn3-c3ccccc3)c(-c3ccc(N4CCN(C)CC4)cc3)c2C#N)cc1,79.2%
9,CN(C)CCN1CCN(c2ncccc2C2Nc3ccccc3-n3cccc32)CC1 (stereo not given),109%
10,Oc1cccc2oc(=S)[nH]c12,105%
11,O=C(O)c1ccc(NC(=O)c2cccc(Nc3ccnc(C(F)(F)F)c3)c2)cc1,108%
12,Cn1cc(-c2nc(-c3cn(C)c4ncccc34)cs2)c2cc(F)ccc21,-8.46% (active)
13,CCOC(=O)/C=C/c1c(C)[nH]c(=O)[nH]c1=O,72.8%
14,CCOC(=O)c1cccnc1Nc1ccc(NC(=O)Nc2ccc(Cl)c(C(F)(F)F)c2)cc1,21.3%
15,CC(CC(CCC(=O)O)(c1ccccc1)c1ccccc1)N(C)C (stereo not given),98.4%
16,CC(C)OCc1cc(CN2CCN(c3cccc(Cl)c3)CC2)c(O)c2ncccc12,-15.4% (active)
17,C=C(C)[C@@H]1CC[C@]2(C(=O)O)CC[C@]3(C)[C@H](CC[C@@H]4[C@@]5(C)C/C(=C/c6cccc(I)c6)C(=O)C(C)(C)[C@@H]5CC[C@]43C)[C@@H]12,25.6%
18,Cc1cc(C)c(C=O)c(C)c1,94.1%
19,O=C(N/N=C1\c2ccccc2-c2cccc(C(=O)O)c21)c1ccc(O)cc1,90.8%
20,C=CCc1nc2ccccc2s1,-14.5% (active)
